# Laboratory results as given in the supplement of paper PMC7366291.
# Structures can show the parent of a compound that is named as a salt. ± gives the standard deviation or the standard deviation of the averaged measurements.
# Legend:
# Conditions in all cases: 25 µM; exposure: 24-48 hpf
# [1] = test system: Danio rerio Tg(wt1b:EGFP) embryo, pronephros; test: glomerular separation, fold change vs DMSO control; higher = glomeruli further apart (abnormal)
# Method in brief: (§1)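 Dechorionated Tg(wt1b:EGFP) zebrafish embryos were kept from 24 to 48 hpf at 28.5°C in HEPES-buffered E3 containing 0.003% PTU, 0.5% DMSO and 25 μM compound. The pronephroi were then imaged from the dorsal side in agarose-filled 96-well plates at 470 nm with 10 z-slices, and 16 reference points were placed by hand on maximum projections in Fiji so that a macro could calculate distances and angles. Values lying more than 2 SD from the mean of a feature were discarded. Every feature is given as a fold change against the mean of DMSO-treated embryos from the same day.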
# [2] = test system: Danio rerio Tg(wt1b:EGFP) embryo, pronephros; test: glomerular width (mean of left and right), fold change vs DMSO control; higher = wider glomerulus
# Method in brief: as §1
# [3] = test system: Danio rerio Tg(wt1b:EGFP) embryo, pronephros; test: fraction of imaged embryos annotated as normal kidney; higher = less nephrotoxic; extreme values may be limits of the assay
# Method in brief: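 Tricaine-anaesthetised Tg(wt1b:EGFP) zebrafish larvae were oriented dorsally in agarose-filled 96-well plates, and their pronephroi were recorded by widefield fluorescence at 470 nm in 10 z-slices. Before this, the dechorionated embryos had been exposed in 12-well plates to 25 μM compound in 0.5% DMSO and 5 mM HEPES-buffered E3 with 0.003% PTU, from 24 to 48 hpf at 28.5°C. Maximum projections were annotated manually for each embryo, and the read-out is the fraction per treatment classed as normal kidney.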
# [4] = test system: Danio rerio Tg(wt1b:EGFP) embryo, pronephros; test: pronephric angle neck segment to proximal convoluted tubule (mean of left and right), fold change vs DMSO control; higher = larger pronephric angle
# Method in brief: as §1
SMILES,glomerular separation [1],glomerular width [2],fraction of imaged embryos annotated as normal kidney [3],pronephric angle neck segment [4]
CCOc1ccccc1OC(c1ccccc1)C1CNCCO1 (stereo not given) [Reboxetine mesylate],1.16 ± 0.43,1 ± 0.077,0.909,0.99 ± 0.0046
CC(C)CN(C[C@@H](O)[C@H](Cc1ccccc1)NC(=O)O[C@H]1CO[C@H]2OCC[C@H]21)S(=O)(=O)c1ccc(N)cc1 [Darunavir],1.16 ± 0.42,0.976 ± 0.018,,0.9599 ± 0.0035
CC(=O)OCC(=O)[C@@]12OC3(CCCC3)O[C@@H]1C[C@H]1[C@@H]3CCC4=CC(=O)C=C[C@]4(C)[C@@]3(F)[C@@H](O)C[C@@]12C [Amcinonide],1.06 ± 0.48,1.22 ± 0.14,0.417,1.01 ± 0.019
COc1cnc(NS(=O)(=O)c2ccc(N)cc2)nc1 [Sulfameter],0.925 ± 0.34,1.01 ± 0.021,0.833,0.9915 ± 0.0018
O=C(Nc1ccc([N+](=O)[O-])cc1Cl)c1cc(Cl)ccc1O [Niclosamide],1.53 ± 0.67,0.907 ± 0.04,0.455,1.26 ± 0.093
CN1CC2c3ccccc3Oc3ccc(Cl)cc3C2C1 (stereo not given) [Asenapine maleate],0.806 ± 0.35,0.991 ± 0.088,0.583,0.7772 ± 0.0031
Nc1ccc(S(=O)(=O)Nc2ccccn2)cc1 [Sulfapyridine],0.906 ± 0.35,1.07 ± 0.03,0.75,1 ± 0.083
CC(C(=O)O)c1cccc(C(=O)c2ccccc2)c1 (stereo not given) [Ketoprofen],1.58 ± 0.77,0.83 ± 0.037,,1.1 ± 0.028
NC(=O)C(c1ccccc1)(c1ccccc1)[C@@H]1CCN(CCc2ccc3c(c2)CCO3)C1 [Darifenacin hydrobromide],0.963 ± 0.39,1.09 ± 0.019,,1 ± 0.029
CCC(C)(C)C(=O)O[C@H]1C[C@@H](C)C=C2C=C[C@H](C)[C@H](CC[C@@H]3C[C@@H](O)CC(=O)O3)[C@H]21 [Simvastatin],4.7 ± 1.8,0.658 ± 0.034,,1.8 ± 0.065
C[C@H](CCC(=O)O)[C@H]1CC[C@H]2[C@@H]3[C@@H](O)C[C@@H]4C[C@H](O)CC[C@]4(C)[C@H]3CC[C@]12C [Urosiol],1.3 ± 0.7,0.775 ± 0.074,0.583,0.965 ± 0.032
CN1CCN(CCCN2c3ccccc3Sc3ccc(Cl)cc32)CC1 [Prochlorperazine dimaleate],1.05 ± 0.37,1.01 ± 0.033,0.833,1.02 ± 0.027
N[C@@H](Cc1cc(I)c(Oc2ccc(O)c(I)c2)c(I)c1)C(=O)O [Liothyronine],0.912 ± 0.45,0.9338 ± 0.0093,,1.01 ± 0.018
COc1ccc(C(=O)CC(=O)c2ccc(C(C)(C)C)cc2)cc1 [Avobenzone],0.991 ± 0.29,1.05 ± 0.063,0.667,1.005 ± 0.0096
CC(C(=O)O)c1cccc(Oc2ccccc2)c1 (stereo not given) [Fenoprofen calcium salt dihydrate],3.89 ± 1.7,0.88 ± 0.059,0,1.55 ± 0.027
CCOc1ccc2nc(S(N)(=O)=O)sc2c1 [Ethoxzolamide],2.05 ± 1.5,1.08 ± 0.0034,,1.2306 ± 0.00079
CCN(CC)CC(=O)Nc1c(C)cccc1C [Lidocaine hydrochloride],0.686 ± 0.29,1.04 ± 0.015,1,0.9342 ± 0.0069
"C[C@H]1C[C@@H]2[C@H]([C@@H](O)C[C@@]3(C)[C@H]2CC[C@]3(O)C(=O)CO)[C@@]2(C)C=CC(=O)C=C12 [Methylprednisolone, 6-alpha]",1.11 ± 0.4,1.21 ± 0.11,0.833,1.06 ± 0.088
COCCCOc1ccnc(C[S+]([O-])c2nc3ccccc3[nH]2)c1C (stereo not given) [Rabeprazole Sodium salt],0.694 ± 0.27,1.01 ± 0.019,0.75,1.11 ± 0.019
CC1(C)OC(=O)NC1=O [Dimethadione],1.27 ± 0.36,0.89 ± 0.031,0.667,1.0483 ± 0.00042
C[N+](C)(C)CCOC(N)=O [Carbachol],0.868 ± 0.25,1 ± 0.013,0.667,1.01 ± 0.047
CC1(C)NC(=O)N(c2ccc([N+](=O)[O-])c(C(F)(F)F)c2)C1=O [Nilutamide],1.14 ± 0.42,1.13 ± 0.035,0.667,0.945 ± 0.013
CN(C)CCCN1c2ccccc2Sc2ccc(C(F)(F)F)cc21 [Triflupromazine hydrochloride],0.863 ± 0.37,1.033 ± 0.0067,,0.954 ± 0.014
CC1(C)[C@H](C(=O)O)N2C(=O)C[C@H]2S1(=O)=O [Sulbactam],0.653 ± 0.18,1.07 ± 0.04,,0.952 ± 0.039
COc1ccc(CCN(C)CCCC(C#N)(c2ccc(OC)c(OC)c2)C(C)C)cc1OC (stereo not given) [Verapamil hydrochloride],1.1 ± 0.41,0.995 ± 0.019,,1.075 ± 0.0043
C[C@]12C[C@H](O)[C@H]3[C@@H](CCC4=CC(=O)CC[C@@]43C)[C@@H]1CC[C@@H]2C(=O)CO [Corticosterone],1.36 ± 0.4,1.13 ± 0.026,0.417,1.01 ± 0.019
